# Hit rate of the full screen: of about 310,000 compounds, about 14,000 (4.5%) showed an effect of 50% or more. The effect is printed as a negative number. The entries come from a sample that favours strong results as a whole.
# Biological target: human ether-à-go-go-related gene (hERG) potassium channel (human, UniProt Q12809)
# Test: primary screen, population patch clamp on CHO cells stably expressing hERG; higher = less effect of the substance
# 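Note: peak tail current of the secondary pulse compared with the same well before compound.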
# Chain of human ether-à-go-go-related gene (hERG) potassium channel (Q12809 whole entry, looked up): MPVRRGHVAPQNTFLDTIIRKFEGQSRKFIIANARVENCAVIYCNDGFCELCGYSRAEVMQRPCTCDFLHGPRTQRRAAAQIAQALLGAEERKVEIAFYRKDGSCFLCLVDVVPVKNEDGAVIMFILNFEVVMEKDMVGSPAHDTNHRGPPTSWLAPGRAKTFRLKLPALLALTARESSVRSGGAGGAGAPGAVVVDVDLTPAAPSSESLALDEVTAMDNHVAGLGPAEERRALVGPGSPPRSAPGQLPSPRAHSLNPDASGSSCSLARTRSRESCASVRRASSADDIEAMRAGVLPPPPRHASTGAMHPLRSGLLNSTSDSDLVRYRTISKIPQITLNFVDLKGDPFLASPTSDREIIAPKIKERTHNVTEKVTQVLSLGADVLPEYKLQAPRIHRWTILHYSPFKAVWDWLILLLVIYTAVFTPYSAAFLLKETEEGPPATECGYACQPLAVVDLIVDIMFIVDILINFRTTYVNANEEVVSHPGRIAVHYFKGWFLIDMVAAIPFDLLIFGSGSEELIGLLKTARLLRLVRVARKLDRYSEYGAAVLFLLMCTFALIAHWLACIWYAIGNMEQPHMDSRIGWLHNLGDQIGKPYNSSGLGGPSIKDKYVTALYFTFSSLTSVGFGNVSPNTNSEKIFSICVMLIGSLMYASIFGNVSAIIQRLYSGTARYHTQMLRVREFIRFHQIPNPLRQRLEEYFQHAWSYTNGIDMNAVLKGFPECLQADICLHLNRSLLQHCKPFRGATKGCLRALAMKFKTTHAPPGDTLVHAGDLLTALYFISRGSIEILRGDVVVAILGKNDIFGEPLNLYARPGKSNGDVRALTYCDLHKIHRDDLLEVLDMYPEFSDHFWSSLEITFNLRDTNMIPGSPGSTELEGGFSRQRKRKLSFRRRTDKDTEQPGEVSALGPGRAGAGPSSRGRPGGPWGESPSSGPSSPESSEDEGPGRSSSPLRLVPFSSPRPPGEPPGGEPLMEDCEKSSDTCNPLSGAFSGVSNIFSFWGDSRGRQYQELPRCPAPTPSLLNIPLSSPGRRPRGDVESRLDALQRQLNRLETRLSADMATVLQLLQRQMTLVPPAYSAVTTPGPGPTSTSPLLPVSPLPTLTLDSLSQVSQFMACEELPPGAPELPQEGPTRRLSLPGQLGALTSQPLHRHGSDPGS
row,SMILES,"hERG current change (%, negative = inhibition) at 10uM"
1,COC(=O)C1=C(C(=O)OC)[C@@H]2N(C)c3ccc(OC)cc3[C@@]23C[C@@H](C(=O)OC)N(C(=O)c2ccc(Br)cc2)C3=N1,-17.7%
2,O=C(C1CCCN(S(=O)(=O)c2ccccc2)C1)N1CCCCC1 (stereo not shown),7.94%
3,Cc1cccc(NC(=S)N2CCN(Cc3ccccc3)CC2)c1C,-13.2%
4,CC1CCN(S(=O)(=O)c2cccc(-c3cn4cc(Cl)ccc4n3)c2)CC1,-5.86%
5,Cc1[nH]c2ccc(OC(F)(F)F)cc2c1CCNCc1cccc([N+](=O)[O-])c1,-25.4%
6,Cc1ccc(C2=NS(=O)(=O)N(C)C(C(=O)NCc3ccc(F)cc3)=C2)cc1,-28.4%
7,Cc1ccc(NC(=O)N2C(=O)C3(OCCO3)c3ccccc32)cc1,18.2%
8,Fc1ccc(N2CCN(c3nc(CN4CCOCC4)nc4scc(-c5ccccc5)c34)CC2)cc1,-5.05%
9,CCOC(=O)C1(CCOC)CCN(CC(C)Cc2ccc3c(c2)OCO3)CC1 (stereo not shown),-43.1%
10,CCN(CC)c1ccc(S(=O)(=O)N(CC)CC)cc1NC(=O)C1CCCC1,-13.6%
11,C=CCn1c(C)nnc1SCC(=O)Nc1nccs1,16.6%
12,OCC[C@H]1C[C@H](O)[C@@H](O)[C@@]2(OCc3ccccc32)O1,8.35%
13,COc1ccc(OC)c(CNn2c(-c3cccc(C)c3)nc3ccccc3c2=O)c1,6.92%
14,COC(=O)CS(=O)(=O)c1cc(Br)cc2c1N(C(C)=O)CC2,5.36%
15,Cc1nn(C)c(C)c1S(=O)(=O)NC1CCCC1,-12%
16,Cc1cccn2c(=O)nc(SCC(=O)N3CCN(c4ccccc4)CC3)nc12,-67.6%
17,O=C(Nc1cccc(Cl)c1N1CCCC1)c1ccc([N+](=O)[O-])o1,9.6%
18,O=C(O)CCCN1C(=O)C2C3c4ccccc4C(c4ccccc43)[C@@H]2C1=O (stereo partly shown),13%
19,O=C(N/N=C/c1cc([N+](=O)[O-])ccc1O)C12CC3CC(CC(C3)C1)C2,8.39%
20,N#Cc1nc(COc2cccc(Cl)c2)oc1NCc1ccncc1,-73.7%
21,COc1ccc(S(=O)(=O)N2CCCOC2CNC(=O)C(=O)NCc2ccco2)cc1 (stereo not shown),-22%
22,COc1cc2c(cc1OC)CN(Cc1ccc(OC)c(C)c1OC)CC2,-43.6%

row,SMILES,"hERG current change (%, negative = inhibition) at 10uM"
1,CCN(CC)S(=O)(=O)c1ccc(C(=O)OCCNC(=O)c2cccnc2)cc1,-2.68%
2,CC(=O)c1ccc(NC(=O)CN2CCC(C(=O)c3ccc(F)cc3)CC2)cc1,-22.9%
3,Cc1sc(NC(=O)c2ccccc2F)c(CN2CCCCC2C)c1C (stereo not shown),-7.58%
4,Cc1c(NC(=O)CN2C(=O)c3ccc([N+](=O)[O-])cc3C2=O)c(=O)n(-c2ccccc2)n1C,8.89%
5,Cl.OCCCCNCc1cc(Br)ccc1OCc1ccccc1F,-24.7%
6,CCOC(=O)C1CCN(C(=O)c2cccc(C(=O)N3CCC(C(=O)OCC)CC3)c2)CC1,4.75%
7,CCOc1ccc(/C=N/NC(=O)c2ccc(F)cc2)cc1CN1CC2CC(C1)c1cccc(=O)n1C2 (stereo not shown),-53.3%
8,c1ccc(CSc2nnc(-c3ccccn3)n2-c2ccccc2)cc1,-10.6%
9,CC(C)CC(=O)NC(=S)Nc1ccccc1C(=O)Nc1ccccc1,8.01%
10,CCN(CC)S(=O)(=O)c1cc(C(=O)Nc2cc(Cl)ccc2N2CCN(C)CC2)ccc1Cl,-53.5%
11,Cc1cnc(CN2CCc3c([nH]c4ccccc34)C2C2CCCCC2)[nH]1 (stereo not shown),-62.6%
12,O=C(Nc1ccc(Cl)cc1C(=O)c1ccccc1)c1ccccc1,3.76%
13,O=C(Nc1sc2c(c1C(=O)NCC(O)CO)CCCC2)c1ccccc1 (stereo not shown),6.02%
14,CCN1CCN(c2oc(/C=C/c3ccccc3)nc2C#N)CC1,-63.1%
15,Cc1cccnc1NC(=O)CNC(=O)c1cccs1,-8.89%
16,CC(C)(C)NS(=O)(=O)c1ccc(NC(=O)Cc2ccccc2[N+](=O)[O-])cc1,1.66%
17,O=C(OCC(=O)N1CCc2ccccc2C1)c1ccc(OC(F)F)cc1,-80.2%
18,CC(=O)c1cnc(Oc2cc(Cl)ccc2Cl)nc1C,0.763%
19,CCn1c(C)cc(C(=O)CSc2nnnn2C2CCCC2)c1C,-53.5%
20,Cc1cc(C)cc(OCC(=O)Nc2ccncc2)c1,-18.9%
21,COc1ccc(S(=O)(=O)N(C)C)cc1NC(=O)COC(=O)CC1CCCC1,-72.8%
22,CCN(CC(=O)Nc1c(F)cccc1F)C(=O)CSCC(=O)Nc1ccc(OC)cc1,-3.35%

row,SMILES,"hERG current change (%, negative = inhibition) at 10uM"
1,CCn1c(CNc2ccc(Cl)cc2)nnc1SCC(=O)OC1CCCCC1,-37%
2,Cc1ccc(CC(=O)Nc2ncc([N+](=O)[O-])s2)cc1,32.5%
3,CN1CCN(c2ccc(NC(=O)c3ccc4ccccc4c3)cc2)CC1,-66.1%
4,CCOC(=O)C(C)CC(C)C(=O)N1CCOCCN(C(=O)C(C)CC(C)C(=O)OCC)CCOCC1 (stereo not shown),-9.48%
5,COCCCN(C(=S)Nc1cc(Cl)cc(Cl)c1)C(C)c1ccncc1 (stereo not shown),-70.6%
6,C[C@@H](C(=O)N[C@@H](Cc1c[nH]c2ccccc12)C(=O)O)n1nnc2ccccc2c1=O,41.7%
7,CN(C)S(=O)(=O)N1CCN(CC(O)COc2ccc(C(=O)c3ccccc3)cc2)CC1 (stereo not shown),-70.2%
8,Cc1cc(C(=O)NNC(=O)c2sccc2C)c(C)o1,7.27%
9,CCOC(=O)C1(Cc2cccc(F)c2)CCN(Cc2c(C)nn(CC)c2C)CC1,-41.4%
10,O=C(Nc1ccc(N2CCOCC2)c(Cl)c1)c1ccc(Br)o1,-31.9%
11,O=C(c1cccc(F)c1)N1CCCN(C(=O)c2cccc(F)c2)CC1,-6.95%
12,O=C1c2ccccc2C(=O)c2c1cccc2N1CCN(CCO)CC1,-69.7%
13,CCOc1ccc(NC(=O)COC(=O)c2cc([N+](=O)[O-])ccc2N2CCOCC2)cc1,-43.8%
14,S=C1NC[C@H](CC2CCCCC2)N1CC1CCCCC1,-8.59%
15,Cc1c(C)c2cc3c(C)coc3cc2oc1=O,10.5%
16,Cc1cc(C)c(C#N)c(SCC(=O)CC(=O)OC(C)C)n1,1.82%
17,COc1ccc2[nH]c3c(N4CCN(Cc5ccc6c(c5)OCO6)CC4)ncnc3c2c1,-18.8%
18,Cc1ccc(-c2nnc3n2N=C(c2ccccc2)CS3)cc1,3.15%
19,Cc1onc(-c2ccccc2)c1-c1nnc(CN2CCN(S(=O)(=O)c3ccccc3F)CC2)o1,-28.4%
20,N=c1c2c(-c3ccccc3)c(-c3ccccc3)n(Cc3ccco3)c2ncn1CCCN1CCOCC1,-84.9%
21,O=C1CN(C(=O)CN2CCOCC2)C(c2ccccc2)c2cc(Br)ccc2N1 (stereo not shown),-32.3%
22,CCOC(=O)N1CCC(NC(=O)C(NS(=O)(=O)c2ccc3c(c2)CCN3C(=O)CC)C(C)C)CC1 (stereo not shown),-6.47%

row,SMILES,"hERG current change (%, negative = inhibition) at 10uM"
1,O=C(c1cccc(Cl)c1)C1CCCN(C(=O)c2ccc3c(c2)OCO3)C1 (stereo not shown),-34.1%
2,COc1ccccc1NC(=O)c1cc(C(=O)Nc2ccccc2OC)cc([N+](=O)[O-])c1,21.1%
3,CN(C)S(=O)(=O)c1ccc(NC(=O)COC(=O)CC2CC3CCC2C3)cc1 (stereo not shown),-9.56%
4,CCOc1ccc(-c2noc(-c3cccnc3)n2)cc1OCC,13.7%
5,COc1ccc2cc1Oc1ccc(cc1)C[C@H]1c3cc(c(OC)cc3CCN1C)Oc1c(O)c(OC)cc3c1[C@H](C2)N(C)CC3,-47.7%
6,CC(=O)N1CCN(c2ccc([N+](=O)[O-])cc2C=C2C(=O)NC(=O)NC2=O)CC1,-56.6%
7,CN(C)c1ccc(/C=C(/NC(=O)c2ccccc2)C(=O)NCCCn2ccnc2)cc1,0.277%
8,COc1ccc(C2C(C(=O)c3sc(C)nc3C)=C(O)C(=O)N2CCN(C)C)cc1 (stereo not shown),-6.4%
9,COc1ccc(N(CC(=O)NCC2CCCO2)S(=O)(=O)c2ccc(C)cc2)cc1OC (stereo not shown),-3.96%
10,COc1ccc(O)c(C(=O)c2cnc3c(c2)c(-c2ccc(F)cc2)c(C#N)c(=O)n3C)c1,12.6%
11,Cc1nc2c(-c3ccc(F)cc3)c(C)nn2c(C)c1CCC(=O)N1CCN(c2ccccn2)CC1,-69.5%
12,COc1cc(C2c3c(-c4ccccc4)n[nH]c3C(=O)N2c2ccc(C(=O)O)cc2)ccc1O (stereo not shown),8.38%
13,CCCCCCC(=O)N/N=C/c1c(O)n(C2CC2)c(=S)[nH]c1=O,-4.67%
14,NC(=O)CCC(=O)N1CCCC(C(=O)c2ccc3c4c(cccc24)CC3)C1 (stereo not shown),2.05%
15,OC(COc1ccccc1)CN1CCOCC1 (stereo not shown),9.83%
16,CC(=O)c1ccccc1OCc1ccc(S(=O)(=O)Cc2ccccc2)cc1,-26.6%
17,COC(=O)c1sc(N)c(C(=O)OC)c1CSc1nnc(-c2ccccc2Cl)n1C,-24.5%
18,CCN(CC)c1ncnc2c1ncn2Cc1c(Cl)cccc1Cl,2.93%
19,COc1ccc2c(C(=O)c3ccc(Cl)cc3)n(CCCC(N)=O)[n+]([O-])c2c1,-55.5%
